In the library only some 12% were active in any assay of this set; here they are far more common.
HP1b binding inh: HTS for Inhibitors of HP1-beta Chromodomain Interactions with Methylated Histone Tails | AlphaScreen HP1-beta / biotin-H3K9me3 peptide binding | Potency, µM (doses to about 114 µM), inactives show at the top dose activity change, negative = inhibition, most hits filed as inhibitors | actives 0.56% (n = 390,000); also: nearly all actives have a fitted effect of over 70% in size
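AlphaScreen: HP1-beta (50 nM) preformed 30 min with biotin-H3(1-18)K9me3 peptide (50 nM) in PBS pH 7.4, 0.01% Tween-20. Compound added for 30 min at RT, then streptavidin donor/nickel chelate acceptor beads (10 ug/mL) for 30 min.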
BAZ2B inh: qHTS Assay for Inhibitors of BAZ2B; Bromodomain adjacent to zinc finger domain protein 2B (Homo sapiens), Q9UIF8; AlphaScreen BAZ2B-H3K14Ac peptide displacement; Potency, µM (doses to about 114 µM), without a hit: top-dose activity change, negative = inhibition, most hits filed as inhibitors; actives 4.4% (n = 360,000); AID 504333, 2011; also: % is scaled to controls: 0 for no effect and ±100 for the full control effect; nearly all actives have a fitted effect of over 60% in size
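AlphaScreen displacement of biotin-H3(5-23)K14Ac peptide (50 nM final) from BAZ2B (50 nM final) in PBS pH 7.4, 0.01% Tween-20; complex preformed 30 min RT, then compounds (top 110 uM) 30 min RT, beads 20 min dark.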
JMJD2A Tudor inh: qHTS Assay for Inhibitors of JMJD2A-Tudor Domain; Lysine-specific demethylase 4A (Homo sapiens), O75164; AlphaScreen JMJD2A-Tudor / H3K4me3 peptide binding; Potency, µM (highest dose often 114 µM), inactives show at the highest dose activity change, negative = inhibition, most hits filed as inhibitors; actives 4.4% (n = 390,000); also: % is scaled to controls: 0 for no effect and ±100 for the full control effect; nearly all actives have a fitted effect of over 50% in size
Target sequence (O75164 whole entry, looked up, the tested form may be a part): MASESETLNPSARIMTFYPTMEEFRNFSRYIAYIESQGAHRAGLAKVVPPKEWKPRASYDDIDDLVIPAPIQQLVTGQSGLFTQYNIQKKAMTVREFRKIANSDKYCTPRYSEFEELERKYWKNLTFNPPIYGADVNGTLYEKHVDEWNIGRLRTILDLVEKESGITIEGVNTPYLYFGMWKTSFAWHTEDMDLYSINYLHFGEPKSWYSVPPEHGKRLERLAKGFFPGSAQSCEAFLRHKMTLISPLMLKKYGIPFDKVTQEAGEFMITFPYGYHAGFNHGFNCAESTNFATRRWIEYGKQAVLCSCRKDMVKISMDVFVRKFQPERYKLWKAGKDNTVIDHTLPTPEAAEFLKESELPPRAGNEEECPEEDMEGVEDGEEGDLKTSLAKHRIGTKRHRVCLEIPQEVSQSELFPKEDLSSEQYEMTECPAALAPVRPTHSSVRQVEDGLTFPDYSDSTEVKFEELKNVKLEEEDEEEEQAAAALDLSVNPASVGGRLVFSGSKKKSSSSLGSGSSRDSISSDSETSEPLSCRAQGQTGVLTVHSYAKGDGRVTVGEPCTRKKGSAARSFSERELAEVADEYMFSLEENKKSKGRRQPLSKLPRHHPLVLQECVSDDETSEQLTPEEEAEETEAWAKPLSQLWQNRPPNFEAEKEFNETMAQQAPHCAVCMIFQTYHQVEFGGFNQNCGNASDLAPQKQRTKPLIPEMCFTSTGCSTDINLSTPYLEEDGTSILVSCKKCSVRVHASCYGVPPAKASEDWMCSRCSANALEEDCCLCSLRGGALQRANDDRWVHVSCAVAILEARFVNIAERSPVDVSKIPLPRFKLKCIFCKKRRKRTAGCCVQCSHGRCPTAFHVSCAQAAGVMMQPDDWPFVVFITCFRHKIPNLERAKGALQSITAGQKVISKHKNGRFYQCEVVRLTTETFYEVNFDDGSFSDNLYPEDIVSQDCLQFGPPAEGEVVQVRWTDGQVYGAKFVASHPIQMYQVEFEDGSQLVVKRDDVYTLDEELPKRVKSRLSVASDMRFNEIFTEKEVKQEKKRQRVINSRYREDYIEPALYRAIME
Sfp inh: qHTS Assay for Inhibitors of Bacillus subtilis Sfp phosphopantetheinyl transferase (PPTase); 4'-phosphopantetheinyl transferase ffp (Bacillus subtilis), Q9F4F7; Biochemical Sfp PPTase activity, qHTS; Potency, µM, for inactives: largest response in the series, negative = inhibition, actives largely listed as inhibitors; actives 3.5% (n = 310,000); AID 1490, 2009;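 also: the enzyme is Sfp with the accession as filed and its product quenches rhodamine fluorescence; 0% = enzyme reaction without inhibitor and -100% = no enzyme wells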
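After 15 min at room temperature with compound, 15 nM Sfp received 5 uM rhodamine-CoA plus 12.5 uM BHQ-2-ybbR (50 mM Hepes pH 7.6, 10 mM MgCl2). Rate came from the fluorescence difference over 30 min, ex 525/em 598 nm.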
L3MBTL1 inh: qHTS Assay for the Inhibitors of L3MBTL1; Lethal(3)malignant brain tumor-like protein 1 (Homo sapiens), Q9Y468; AlphaScreen L3MBTL1–H3K9me1 peptide binding; Potency, µM (top dose mostly 57.1 µM), without a hit: top-dose activity, negative = inhibition, usual class: inhibitors; actives 0.66% (n = 230,000); AID 485360, 2010; also: % is scaled to controls: 0 for no effect and ±100 for the full control effect; nearly all actives have a fitted effect of over 60% in size
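L3MBTL1 (50 nM) pre-complexed 30 min with biotinylated H3(1-15)K9me1 peptide (75 nM), then compounds added for 30 min at room temperature; AlphaScreen streptavidin donor/nickel chelate acceptor beads (10 ug/mL final) read after 30 min dark incubation.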
G9a inh: qHTS Assay for Inhibitors of Histone Lysine Methyltransferase G9a. Histone-lysine N-methyltransferase EHMT2 (Homo sapiens), Q96KQ7. G9a H3K9 monomethylation, AlphaScreen, 2 h. Potency, µM (top dose mostly 102 µM), inactives show at the top dose activity, negative = inhibition, most hits filed as inhibitors. actives 8.8% (n = 350,000). AID 504332, 2011; also: % is scaled to controls: 0 for no effect and ±100 for the full control effect; nearly all actives have a fitted effect of over 75% in size
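Methyltransferase reactions run at room temperature for 2 h (20 nM enzyme, 500 nM biotin-H3K9 peptide, 20 uM SAM) after a 15 min compound preincubation; product detected by AlphaScreen beads and anti-H3K9me1 antibody.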
Numbers without * were called inactive; ? = inconclusive; / = no result shown; ! = repeats disagree; [ ] = remark or other dose. Calls follow the shape of the dose curve; as a rule, active = well fitted curve in the direction sought with a large enough effect; inconclusive = small, poorly fitted or top-dose-only effect, or another doubt; inactive = no such curve, though single readings can be large; an effect the other way counts as inactive or inconclusive. Potency is read from the fitted curve at half-maximal effect.

SMILES	HP1b binding inh	BAZ2B inh	JMJD2A Tudor inh	Sfp inh	L3MBTL1 inh	G9a inh
COc1ccccc1N1CCN(/N=C/c2cc(OC)c(O)c(OC)c2)CC1	-41%	?	89µM*	40µM*	-7%	13µM*
NNC(=O)c1cn2ccccc2n1	28%	18µM*	20µM*	79µM*	-9%	3.2µM*
O=C(/C=C/c1cccs1)NC(=S)NNC(=O)Cc1cccs1	26%	9%	-5%	23%	26%	4.5µM*
N#CC1=C(N)SC(N)=C(C#N)C1c1ccnc2ccccc12	18%	?	56µM*	16µM*	-4%	2.5µM*
COc1ccc(NC(=O)c2cc3c([nH]c2=O)CC(c2ccccc2)CC3=O)cc1 (configuration not stated)	43%	1%	13%	/	/	4%[12.7 µM]
Cn1c(CNC(=O)c2ccccc2)nnc1SCC(=O)Nc1nccs1	-12%	-12%	11µM*	6%	4%	-1%
Cc1ccc2[nH]c3nc(NN)nnc3c2c1	38%	3.5µM*	50µM*	9%	?	/
CN(C)S(=O)(=O)c1cccc(C(=O)NC(=S)N(CCC#N)Cc2cccnc2)c1	25%	10%	-21%	45µM*	/	84%[59 µM]
CCOc1ccc(S(=O)(=O)NCC(c2ccc(N(C)C)cc2)N2CCCC2)cc1 (configuration not stated)	-9%	35µM*	?	/	/	20µM*
COc1ccc(NC(=O)Cn2c(=O)n(C(C)C)c(=O)c3oc4ccccc4c32)cc1Cl	25%	-30%	-15%	/	/	2%[59 µM]
Cc1cc(C)c2c(=O)[nH]c(SCC(=O)Nc3ccccc3)nc2n1	21%	2%	-15%	-20%	-2%	16%[59 µM]
O=C(O)c1cccc(Sc2ccc(Br)cc2C(=O)O)c1	29%	-10%	-16%	/	15%	5%[2.33 µM]
COc1ccc(COc2cccc3ccc(C)nc23)cc1F	29%	15%	0%	-2%	/	28%
Cn1c(=O)c2c(nc(CN3CCc4ccccc4C3)n2Cc2ccccc2F)n(C)c1=O	42%	-19%	-27%	1%	-2%	18µM*
COC(=O)CNc1n[nH]c(=S)[nH]c1=O	36%	-28%	-13%[11.4 µM]	50µM*	8%	?
CCSc1ccc2nnc(-c3cccs3)n2n1	20%	-27%	-16%	5%	8%	?
CCCCCCCCCCCCCCCCn1cc[n+](CC(C)=O)c1	28%	-9%	-1%	35µM*	/	-8%[59 µM]
C=CCn1c(SCCCc2ccccc2)nc2c1c(=O)[nH]c(=O)n2C	11%	-4%	-5%	-16%	-2%	45µM*
CCCCN1/C(=C/c2cccc[n+]2C)Sc2cc(NC(C)=O)ccc21	15%	-29%	28µM*	-7%	/	45µM*
Cc1cc(C)n(CCc2nc3c4ccccc4nc(SCc4ccc(Cl)cc4)n3n2)n1	-6%	-2%	-23%	/	/	1%[59 µM]
COCCSc1nnc(NC(=O)c2ccc([N+](=O)[O-])cc2)s1	34%	-21%	-20%	9%	/	-30%
Cc1nnc(N/N=C/c2cccc(OCc3ccc(Cl)c(Cl)c3)c2)n1N	-5%	?	?	71µM*	-14%	10µM*
Brc1ccccc1OCCCN1CCCCCC1	?	?	1µM*	-5%	0%	56µM*
Cc1ccc(C2/C(=C(\O)c3c(C)nc4c(C)cccn34)C(=O)C(=O)N2CCN(C)C)o1 (configuration not stated)	33%	/	-11%	/	/	/
Cc1sc2nc(CN3CCOCC3)[nH]c(=S)c2c1C	8%	-34%	-27%	8.9µM*	-7%	40µM*
SMILES	HP1b binding inh	BAZ2B inh	JMJD2A Tudor inh	Sfp inh	L3MBTL1 inh	G9a inh
CCOC(=O)C1CCCN(C(=O)/C(=C/c2ccco2)NC(=O)c2ccccc2)C1 (configuration not stated)	4%	-18%	-25%	?	/	40µM*
Cc1ccc(-n2c(N)c(-c3nc4ccccc4n3C)sc2=S)cc1	?	?	?	-66%	-3%	3.5µM*
CCOC(=O)c1cccc(NC(=O)c2cc3c(=O)n(Cc4cccnc4)ccc3nc2C)c1	103%	2%	-14%	/	/	9%[59 µM]
COc1ccc(C2=Nn3c(nnc3-c3cccc(OC)c3)SC2)cc1	/	/	-26%	?	/	/
COCc1n[nH]c(=S)n1-c1cccc2ccccc12	17%	0%	20µM*	-18%	3%	16µM*
Cc1cc(NC(=O)CCCOc2ccc(Cl)cc2Cl)no1	27%	-3%	1%	-4%	-16%	1%[12.7 µM]
NCCOc1ccccc1-c1ccccc1	30%	5%	-10%	8%	3%	14%[59 µM]
COc1ccc(/C=C2\SC(=S)N(CCCC(=O)NNC(=O)c3ccccc3O)C2=O)cc1	?	50µM*	-13%[11.4 µM]	-21%	-2%	2%
Cc1ccc(-c2nnc(SCc3ccc(C#N)cc3)n2Cc2ccco2)cc1	7%	-35%	79µM*	-6%	-4%	/
CCN(C(=O)C(C)N1C(=O)/C(=C/c2cccs2)SC1=S)C1CCS(=O)(=O)C1 (configuration not stated)	38%	?	26%	-3%	/	45µM*
Oc1ccc(NC(=S)N=Nc2c(O)[nH]c3ccccc23)cc1	?	-15%	?	-8%	?	50µM*
Cc1c(C)c2c(c(C)c1O)CCC(C)(COc1ccc(Cc3sc(=O)[nH]c3O)cc1)O2 (configuration not stated)	/	/	/	0%	/	?
O=C1COc2ccc(C(=O)COC(=O)/C=C/c3ccc(Br)o3)cc2N1	-53%	45µM*	?	/	3.5µM*	28µM*
O=C(NCc1ccco1)c1cccc(NC(=O)c2ccco2)c1	-2%	-32%	-29%	1%	/	56µM*
Cc1ccc(S(=O)(=O)Cc2ccc(C(=O)N3CCCCCC3)o2)cc1	20%	3%	-28%	9%	/	-7%
C=CCOc1cccc(CNc2ccc3[nH]c(=O)[nH]c3c2)c1	-25%	?	?	-14%	-17%	20µM*
COc1ccccc1CNC(=O)C1CCCN(c2nn3cc(-c4ccc(F)cc4)nc3s2)C1 (configuration not stated)	11%	-1%	-5%	/	/	-4%[59 µM]
